Holding throughout (parameters): scale not given: direction of the effect not stated beside the values
In experiment [1] the target is Protein translocase subunit SecA (Escherichia coli (strain K12)) (UniProt P10408). Put plainly: Assay to Identify E. coli SecA ATPase Inhibitors. The settings on record: 30 µM. It counts as functional.
The target of experiment [2] is T1, Ubiquitin-activating enzyme e1, putative (Leishmania donovani (strain BPK282A1)) (UniProt E9BSI1).
T1 sequence (whole entry): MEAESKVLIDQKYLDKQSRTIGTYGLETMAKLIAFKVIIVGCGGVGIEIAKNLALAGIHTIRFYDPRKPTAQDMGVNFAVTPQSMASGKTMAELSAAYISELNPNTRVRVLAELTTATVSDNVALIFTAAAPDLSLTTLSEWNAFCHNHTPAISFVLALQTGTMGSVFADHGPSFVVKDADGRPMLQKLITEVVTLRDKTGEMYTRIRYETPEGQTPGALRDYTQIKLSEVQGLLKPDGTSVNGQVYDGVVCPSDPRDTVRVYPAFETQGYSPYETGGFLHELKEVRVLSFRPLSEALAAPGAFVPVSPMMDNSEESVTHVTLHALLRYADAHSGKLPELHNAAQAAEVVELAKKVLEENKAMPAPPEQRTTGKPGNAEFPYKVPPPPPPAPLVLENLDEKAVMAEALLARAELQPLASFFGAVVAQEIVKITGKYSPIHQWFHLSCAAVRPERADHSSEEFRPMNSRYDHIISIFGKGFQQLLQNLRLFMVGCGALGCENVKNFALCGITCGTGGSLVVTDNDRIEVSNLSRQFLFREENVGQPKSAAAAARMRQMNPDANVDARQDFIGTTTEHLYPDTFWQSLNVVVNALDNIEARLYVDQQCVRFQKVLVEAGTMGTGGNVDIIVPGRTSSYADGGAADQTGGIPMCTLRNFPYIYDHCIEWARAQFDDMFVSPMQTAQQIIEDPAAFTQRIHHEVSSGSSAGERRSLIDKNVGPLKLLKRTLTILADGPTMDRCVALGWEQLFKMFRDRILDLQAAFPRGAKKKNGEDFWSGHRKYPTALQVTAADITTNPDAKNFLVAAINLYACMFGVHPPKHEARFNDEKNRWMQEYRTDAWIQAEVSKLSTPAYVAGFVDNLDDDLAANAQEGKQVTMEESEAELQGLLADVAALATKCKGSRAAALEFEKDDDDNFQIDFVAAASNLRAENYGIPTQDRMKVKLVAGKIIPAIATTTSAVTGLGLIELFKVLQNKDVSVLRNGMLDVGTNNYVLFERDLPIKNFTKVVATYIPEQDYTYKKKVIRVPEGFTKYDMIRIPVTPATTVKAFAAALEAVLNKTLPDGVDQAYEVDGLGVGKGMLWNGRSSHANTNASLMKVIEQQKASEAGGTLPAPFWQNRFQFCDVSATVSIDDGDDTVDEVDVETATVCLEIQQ
The experiment is described as follows: Leishmania donovani Ubiquitin Activating Enzyme (LdE1). It counts as functional. The settings on record: 30 µM.

Experiment [3] deals with T2, Aspartate--tRNA(Asp/Asn) ligase (Mycobacterium tuberculosis (strain ATCC 25618 / H37Rv)) (UniProt P9WFW3).
T2 sequence (whole entry): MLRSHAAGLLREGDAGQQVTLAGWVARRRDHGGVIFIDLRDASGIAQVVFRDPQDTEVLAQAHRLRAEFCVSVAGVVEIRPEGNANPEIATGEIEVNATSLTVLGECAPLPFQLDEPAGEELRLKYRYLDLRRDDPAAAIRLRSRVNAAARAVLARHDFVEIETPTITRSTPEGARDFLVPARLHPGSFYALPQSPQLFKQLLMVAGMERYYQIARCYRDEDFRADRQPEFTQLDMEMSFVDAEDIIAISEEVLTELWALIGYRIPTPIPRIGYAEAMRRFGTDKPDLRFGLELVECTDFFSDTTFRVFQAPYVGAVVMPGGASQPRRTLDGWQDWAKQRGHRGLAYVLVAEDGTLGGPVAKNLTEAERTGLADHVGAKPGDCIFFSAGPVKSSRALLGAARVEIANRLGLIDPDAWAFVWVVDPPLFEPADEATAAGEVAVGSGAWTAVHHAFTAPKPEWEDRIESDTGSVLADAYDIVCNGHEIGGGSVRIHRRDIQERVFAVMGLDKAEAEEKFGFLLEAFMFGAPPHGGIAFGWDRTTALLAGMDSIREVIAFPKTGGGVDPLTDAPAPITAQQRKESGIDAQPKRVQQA
The experiment is described as follows: Assay for Asp RNA synthetase-1 from Mycobacterium tuberculosis. The format is functional. Particulars: 30 µM.

For experiment [4], the target named is AMP-activated protein kinase, AMPK (Homo sapiens) (UniProt P54646+O43741+P54619+Q9UGJ0+Q9Y478+Q13131+Q9UGI9). The experiment is described as follows: AMP-dependent Kinase enzyme assay. An in vitro enzyme assay that detects ADP turnover that is directly proportional to AMPK activity. This uses naive AMPK that is activated during the assay with MK-8722. The format is functional. Particulars: 30 µM.

The target in experiment [5] is Sialic acid-binding Ig-like lectin 9 (Homo sapiens) (UniProt Q9Y336). Put plainly: Hs-Siglec9 ALPHAscreen SOP 20170721. The settings on record: 10 µM. On the technique in general: Bead proximity is the source of the signal in Alpha formats.
A further experiment concerns Trypanosoma cruzi. The experiment is described as follows: Trypanosoma cruzi phosphomannomutase and mannose-1-phosphate guanylyltransferase assay. It counts as functional. The settings on record: 10 µM.
For experiment [6], the target named is T3, Arginase-2, mitochondrial (Homo sapiens) (UniProt P78540).
T3 sequence (whole entry): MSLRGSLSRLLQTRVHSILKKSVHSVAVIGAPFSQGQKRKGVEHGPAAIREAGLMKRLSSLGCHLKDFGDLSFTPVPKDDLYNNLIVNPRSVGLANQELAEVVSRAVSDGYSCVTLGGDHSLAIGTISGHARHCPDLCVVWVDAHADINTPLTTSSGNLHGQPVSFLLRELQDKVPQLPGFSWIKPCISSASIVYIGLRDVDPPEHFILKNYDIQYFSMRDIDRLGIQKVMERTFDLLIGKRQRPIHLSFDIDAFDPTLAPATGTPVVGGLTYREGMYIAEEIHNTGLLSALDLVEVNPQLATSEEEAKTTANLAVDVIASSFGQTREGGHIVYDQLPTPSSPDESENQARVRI
The experiment is described as follows: in vitro enzyme assay to detect the production of urea directly proportional to the activity of Arginase II. Also: in the data most compounds retested in dose-response had high values. The format is functional.

For experiment [7], the target named is T4, Proteasome subunit beta (Trypanosoma cruzi) (UniProt O96673).
T4 sequence (whole entry): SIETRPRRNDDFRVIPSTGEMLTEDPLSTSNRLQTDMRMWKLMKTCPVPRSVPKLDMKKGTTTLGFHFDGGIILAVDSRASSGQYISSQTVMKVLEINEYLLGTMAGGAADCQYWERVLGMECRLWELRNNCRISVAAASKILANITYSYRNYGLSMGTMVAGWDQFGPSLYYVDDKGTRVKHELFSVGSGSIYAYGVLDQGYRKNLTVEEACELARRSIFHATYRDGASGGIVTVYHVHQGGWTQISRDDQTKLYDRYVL
The experiment is described as follows: Trypanosoma cruzi proteasome chymotrypsin-like activity (TcProtChymo) assay. Also: in the data most compounds retested in dose-response had high values. The format is functional. The settings on record: 9.37 µM.

Another experiment is filed under the species Homo sapiens. Put plainly: To identify inhibition of the IFN signalling (Jak-Stat) pathway via expression of an eGFP reporter gene under the control of an IFN-stimulated response element (ISRE) containing MxA promoter. It counts as functional. The settings on record: 30 µM. A general note: A reporter such as luciferase makes a cellular process visible.

For experiment [8], the target named is Shiga toxin 2 (Escherichia coli O157:H7) (UniProt P09385+P09386). Put plainly: E. coli 0.157:H7 Shiga Toxin SOP - stx2 screening assay. The format is functional. The settings on record: 30 µM.
Experiment [9] has as its target T5, Tyrosyl-tRNA synthetase, putative (Trypanosoma cruzi (strain CL Brener)) (UniProt Q4DSP6).
T5 sequence (whole entry): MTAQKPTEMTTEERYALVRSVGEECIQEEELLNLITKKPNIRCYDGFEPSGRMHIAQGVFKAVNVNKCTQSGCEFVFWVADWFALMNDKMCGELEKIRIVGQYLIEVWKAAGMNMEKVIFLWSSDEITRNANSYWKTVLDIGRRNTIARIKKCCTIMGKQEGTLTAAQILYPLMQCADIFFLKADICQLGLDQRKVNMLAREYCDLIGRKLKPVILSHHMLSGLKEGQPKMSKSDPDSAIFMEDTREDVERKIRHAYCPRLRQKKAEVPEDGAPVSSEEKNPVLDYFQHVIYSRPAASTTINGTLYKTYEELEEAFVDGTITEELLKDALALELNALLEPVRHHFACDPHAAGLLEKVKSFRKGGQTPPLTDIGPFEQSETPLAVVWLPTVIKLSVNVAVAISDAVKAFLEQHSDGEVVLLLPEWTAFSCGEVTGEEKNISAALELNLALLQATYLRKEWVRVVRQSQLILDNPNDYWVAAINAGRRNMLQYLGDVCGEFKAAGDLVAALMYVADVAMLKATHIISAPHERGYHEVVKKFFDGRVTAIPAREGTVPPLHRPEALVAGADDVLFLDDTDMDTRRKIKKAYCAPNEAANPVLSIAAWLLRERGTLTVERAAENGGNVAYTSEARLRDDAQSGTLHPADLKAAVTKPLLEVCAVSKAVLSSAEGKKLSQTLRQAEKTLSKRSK
Put plainly: Trypanosoma cruzi tyrosyl tRNA synthetase (TcYRS) _High Tyrosine SOP. Also: in the data most compounds retested in dose-response had high values. It counts as functional. The settings on record: 30 µM.

Experiment [10] has as its target T5, Tyrosyl-tRNA synthetase, putative (Trypanosoma cruzi (strain CL Brener)). Put plainly: Trypanosoma cruzi tyrosyl tRNA synthetase (TcYRS) SOP. It counts as functional. Particulars: 30 µM.
The target of experiment [11] is Chromo domain-containing protein 1 (Saccharomyces cerevisiae (strain ATCC 204508 / S288c) (Baker's yeast)) (UniProt P32657). The experiment is described as follows: ScCHD-1 Enzyme Inhibition Assay. Also: in the data most compounds retested in dose-response had high values. It counts as functional. Particulars: 30 µM.

For part of these data: Results with a measured potency or affinity are listed apart.

Chain of Sialic acid-binding Ig-like lectin 9 (Homo sapiens) (Q9Y336 whole entry): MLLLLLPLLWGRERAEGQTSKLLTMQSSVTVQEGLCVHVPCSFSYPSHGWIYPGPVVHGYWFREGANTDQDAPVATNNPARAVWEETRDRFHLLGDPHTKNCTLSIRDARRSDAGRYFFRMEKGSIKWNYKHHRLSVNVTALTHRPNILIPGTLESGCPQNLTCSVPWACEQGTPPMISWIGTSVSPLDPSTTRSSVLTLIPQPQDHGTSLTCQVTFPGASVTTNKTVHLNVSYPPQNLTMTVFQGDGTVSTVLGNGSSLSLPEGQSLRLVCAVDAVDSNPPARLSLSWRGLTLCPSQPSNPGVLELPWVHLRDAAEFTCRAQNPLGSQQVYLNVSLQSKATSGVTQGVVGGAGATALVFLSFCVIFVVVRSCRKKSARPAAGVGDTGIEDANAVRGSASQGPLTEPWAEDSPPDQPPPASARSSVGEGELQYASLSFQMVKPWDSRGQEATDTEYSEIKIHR
Chain of Protein translocase subunit SecA (Escherichia coli (strain K12)) (P10408 whole entry): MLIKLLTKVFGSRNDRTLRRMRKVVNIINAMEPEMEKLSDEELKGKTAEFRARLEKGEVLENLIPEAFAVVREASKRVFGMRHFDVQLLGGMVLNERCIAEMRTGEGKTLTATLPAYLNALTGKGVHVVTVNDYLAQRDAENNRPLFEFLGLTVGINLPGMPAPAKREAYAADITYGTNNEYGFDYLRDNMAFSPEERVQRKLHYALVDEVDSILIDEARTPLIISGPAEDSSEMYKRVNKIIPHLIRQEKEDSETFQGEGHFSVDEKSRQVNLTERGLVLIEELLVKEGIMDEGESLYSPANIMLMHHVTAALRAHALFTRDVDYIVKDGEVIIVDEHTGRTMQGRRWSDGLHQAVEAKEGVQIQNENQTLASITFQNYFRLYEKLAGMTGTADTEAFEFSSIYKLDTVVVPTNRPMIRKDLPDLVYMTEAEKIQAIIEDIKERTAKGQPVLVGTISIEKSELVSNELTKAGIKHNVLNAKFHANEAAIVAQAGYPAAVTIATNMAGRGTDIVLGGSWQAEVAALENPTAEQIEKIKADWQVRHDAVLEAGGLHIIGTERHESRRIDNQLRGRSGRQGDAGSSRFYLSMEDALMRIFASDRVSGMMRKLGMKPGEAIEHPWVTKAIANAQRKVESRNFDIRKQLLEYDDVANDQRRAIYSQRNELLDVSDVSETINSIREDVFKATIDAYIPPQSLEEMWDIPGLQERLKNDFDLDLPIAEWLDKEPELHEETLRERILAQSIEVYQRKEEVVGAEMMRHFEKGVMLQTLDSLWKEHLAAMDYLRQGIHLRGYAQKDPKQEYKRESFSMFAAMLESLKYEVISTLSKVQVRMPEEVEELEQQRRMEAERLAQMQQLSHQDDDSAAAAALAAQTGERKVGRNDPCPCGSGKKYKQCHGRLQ
Chain of Chromo domain-containing protein 1 (Saccharomyces cerevisiae (strain ATCC 204508 / S288c) (Baker's yeast)) (P32657 whole entry, the tested form may be a part): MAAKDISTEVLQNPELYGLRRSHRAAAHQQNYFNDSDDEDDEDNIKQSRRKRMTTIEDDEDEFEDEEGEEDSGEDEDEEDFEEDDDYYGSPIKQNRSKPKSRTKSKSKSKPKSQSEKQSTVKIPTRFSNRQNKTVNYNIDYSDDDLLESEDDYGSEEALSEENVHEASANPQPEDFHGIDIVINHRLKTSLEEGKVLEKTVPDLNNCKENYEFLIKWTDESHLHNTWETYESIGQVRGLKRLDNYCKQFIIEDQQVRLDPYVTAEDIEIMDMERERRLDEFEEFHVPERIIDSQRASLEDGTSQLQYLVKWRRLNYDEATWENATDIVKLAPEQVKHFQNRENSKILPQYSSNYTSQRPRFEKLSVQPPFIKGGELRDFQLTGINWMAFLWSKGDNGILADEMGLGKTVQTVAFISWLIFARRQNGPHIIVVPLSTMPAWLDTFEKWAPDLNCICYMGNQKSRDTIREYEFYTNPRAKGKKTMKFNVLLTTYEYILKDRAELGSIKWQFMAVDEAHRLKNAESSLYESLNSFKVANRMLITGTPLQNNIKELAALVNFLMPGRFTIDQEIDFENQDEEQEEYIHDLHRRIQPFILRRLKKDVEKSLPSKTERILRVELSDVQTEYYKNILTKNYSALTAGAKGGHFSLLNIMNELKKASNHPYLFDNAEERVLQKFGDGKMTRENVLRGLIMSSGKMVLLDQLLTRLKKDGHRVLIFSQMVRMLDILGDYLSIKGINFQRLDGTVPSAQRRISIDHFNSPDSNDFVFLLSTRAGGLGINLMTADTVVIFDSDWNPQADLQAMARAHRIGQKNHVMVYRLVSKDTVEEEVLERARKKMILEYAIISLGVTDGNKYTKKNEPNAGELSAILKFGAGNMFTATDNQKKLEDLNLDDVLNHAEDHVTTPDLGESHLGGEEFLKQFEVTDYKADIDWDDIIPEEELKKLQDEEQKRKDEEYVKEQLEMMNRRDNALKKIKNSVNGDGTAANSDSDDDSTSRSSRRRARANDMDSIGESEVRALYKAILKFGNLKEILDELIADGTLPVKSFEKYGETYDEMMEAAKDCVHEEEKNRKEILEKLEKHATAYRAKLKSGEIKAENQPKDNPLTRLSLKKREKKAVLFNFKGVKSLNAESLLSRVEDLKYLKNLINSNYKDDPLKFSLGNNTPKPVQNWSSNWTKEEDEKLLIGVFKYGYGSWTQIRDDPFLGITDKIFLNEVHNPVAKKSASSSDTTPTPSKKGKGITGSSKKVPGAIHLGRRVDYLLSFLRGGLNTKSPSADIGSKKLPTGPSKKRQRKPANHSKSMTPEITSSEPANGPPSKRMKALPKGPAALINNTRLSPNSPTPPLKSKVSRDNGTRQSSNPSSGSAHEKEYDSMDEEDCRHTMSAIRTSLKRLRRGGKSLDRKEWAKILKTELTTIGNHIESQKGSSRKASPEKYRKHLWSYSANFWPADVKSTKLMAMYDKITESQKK

Consider `c1ccc(CN2CC[C@]3(C[C@@H](Oc4ccccn4)CO3)C2)nc1`, for which the Percent Effect in experiment [1] was -4.14%; in experiment [2], 18.7%; in experiment [3] it was -1.57%; in experiment [4] it was -1.39%; in [5], -5.45%; with Trypanosoma cruzi it was -0.394%. For the same compound, the Percent Effect in [6] (30 µM) was -12.4%; in [6] (33.3 µM), 0.233%; in experiment [7], 5.02%; in the experiment listed under Homo sapiens, 17.7%; in experiment [8], -36.4%; in experiment [9], 2.13%. The Percent Effect in experiment [10] was 14.1%; in experiment [11] it was -0.948%.

Regarding `CO[C@H]1CCN(Cc2ccccn2)[C@@H]2CN(Cc3ccco3)C[C@H]12`, the Percent Effect in experiment [1] is -4.75%; in [2] it was 9.33%; in experiment [3], -1.34%; in experiment [4] it was 0.435%; in experiment [5], 4.87%; in the experiment with Trypanosoma cruzi it was -3.34%. Besides, the Percent Effect was 2.64% in experiment [6] (33.3 µM); 17.7% in experiment [7]; -12.9% in the experiment listed under Homo sapiens; -18.4% in experiment [8]; 9.52% in experiment [9]; 15.4% in [10]. The Percent Effect in experiment [11] is -1.8%.

The values above are taken from ChEMBL document CHEMBL3988442, “University of Dundee, Small-Polar-MMV Screening Library” (2021).
